Laboratory results reported in ChEMBL document CHEMBL1961873, “Compounds: GSK PKIS; Assays: Nanosyn kinase panel” (2012).
Values joined by “and” are separate entries in the source; they are usually repeats but may differ in a detail not shown here. Equal entries are not always repeated.

Tests used:
[1] = target: Calcium/calmodulin-dependent protein kinase type II subunit alpha (Homo sapiens) (UniProt Q9UQM7); conditions: at 1 µM;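 also: reported value is a mean percent inhibition of CAMK2A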
[2] = target: Calcium/calmodulin-dependent protein kinase type II subunit delta (Homo sapiens) (UniProt Q13557); conditions: at 0.1 µM
[3] = target: Calcium/calmodulin-dependent protein kinase type II subunit delta (Homo sapiens) (UniProt Q13557); conditions: at 1 µM
[4] = target: T1, Calcium/calmodulin-dependent protein kinase type IV (Homo sapiens) (UniProt Q16566); conditions: at 0.1 µM
T1 sequence (whole entry): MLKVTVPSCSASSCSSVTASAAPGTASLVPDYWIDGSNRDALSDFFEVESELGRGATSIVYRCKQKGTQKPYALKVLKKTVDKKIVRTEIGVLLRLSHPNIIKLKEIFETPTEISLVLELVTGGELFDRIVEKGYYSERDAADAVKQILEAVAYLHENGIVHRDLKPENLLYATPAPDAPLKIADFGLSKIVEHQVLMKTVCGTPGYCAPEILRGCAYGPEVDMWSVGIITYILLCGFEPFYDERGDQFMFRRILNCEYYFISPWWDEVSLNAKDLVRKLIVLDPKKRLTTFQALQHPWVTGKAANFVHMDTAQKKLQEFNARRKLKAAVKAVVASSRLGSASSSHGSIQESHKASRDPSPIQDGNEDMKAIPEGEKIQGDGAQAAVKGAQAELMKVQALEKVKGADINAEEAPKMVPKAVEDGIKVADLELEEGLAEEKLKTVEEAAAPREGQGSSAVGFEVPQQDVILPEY

[5] = target: T1, Calcium/calmodulin-dependent protein kinase type IV (Homo sapiens); conditions: at 1 µM
[6] = target: T2, Serine/threonine-protein kinase Chk1 (Homo sapiens) (UniProt O14757); conditions: at 0.1 µM
T2 sequence (whole entry): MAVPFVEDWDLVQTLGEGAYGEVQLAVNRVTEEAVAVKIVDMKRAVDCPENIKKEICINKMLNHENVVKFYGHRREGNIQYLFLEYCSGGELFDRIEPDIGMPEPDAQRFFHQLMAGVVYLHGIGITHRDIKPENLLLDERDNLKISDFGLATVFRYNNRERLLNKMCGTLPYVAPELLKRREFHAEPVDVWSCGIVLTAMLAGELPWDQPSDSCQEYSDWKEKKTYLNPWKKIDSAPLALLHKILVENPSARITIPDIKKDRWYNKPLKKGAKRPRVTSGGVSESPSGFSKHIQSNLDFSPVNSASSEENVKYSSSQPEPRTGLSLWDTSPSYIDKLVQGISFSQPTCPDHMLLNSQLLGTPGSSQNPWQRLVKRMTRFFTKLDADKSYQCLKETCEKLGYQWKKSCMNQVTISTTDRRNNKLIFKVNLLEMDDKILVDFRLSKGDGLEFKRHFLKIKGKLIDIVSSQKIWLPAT

[7] = target: T2, Serine/threonine-protein kinase Chk1 (Homo sapiens); conditions: at 1 µM
[8] = target: Serine/threonine-protein kinase Chk2 (Homo sapiens) (UniProt O96017); conditions: at 0.1 µM
Chain of Serine/threonine-protein kinase Chk2 (Homo sapiens) (O96017 whole entry): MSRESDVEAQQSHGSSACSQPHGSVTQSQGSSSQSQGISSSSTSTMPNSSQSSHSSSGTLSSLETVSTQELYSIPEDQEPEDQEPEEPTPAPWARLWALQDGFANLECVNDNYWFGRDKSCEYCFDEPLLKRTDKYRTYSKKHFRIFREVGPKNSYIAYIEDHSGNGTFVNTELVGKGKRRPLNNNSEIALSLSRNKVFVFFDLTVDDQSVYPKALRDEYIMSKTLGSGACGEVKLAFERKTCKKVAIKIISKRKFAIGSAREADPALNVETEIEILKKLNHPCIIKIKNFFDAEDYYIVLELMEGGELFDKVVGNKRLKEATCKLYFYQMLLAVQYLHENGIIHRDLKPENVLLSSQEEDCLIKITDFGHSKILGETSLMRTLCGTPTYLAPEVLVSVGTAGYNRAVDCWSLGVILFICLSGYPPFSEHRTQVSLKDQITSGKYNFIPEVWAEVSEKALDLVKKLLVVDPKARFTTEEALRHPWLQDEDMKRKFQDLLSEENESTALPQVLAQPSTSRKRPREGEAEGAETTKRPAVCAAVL

[9] = target: Serine/threonine-protein kinase Chk2 (Homo sapiens) (UniProt O96017); conditions: at 1 µM
[10] = target: Death-associated protein kinase 1 (Homo sapiens) (UniProt P53355); conditions: at 0.1 µM
Chain of Death-associated protein kinase 1 (Homo sapiens) (P53355 whole entry, looked up): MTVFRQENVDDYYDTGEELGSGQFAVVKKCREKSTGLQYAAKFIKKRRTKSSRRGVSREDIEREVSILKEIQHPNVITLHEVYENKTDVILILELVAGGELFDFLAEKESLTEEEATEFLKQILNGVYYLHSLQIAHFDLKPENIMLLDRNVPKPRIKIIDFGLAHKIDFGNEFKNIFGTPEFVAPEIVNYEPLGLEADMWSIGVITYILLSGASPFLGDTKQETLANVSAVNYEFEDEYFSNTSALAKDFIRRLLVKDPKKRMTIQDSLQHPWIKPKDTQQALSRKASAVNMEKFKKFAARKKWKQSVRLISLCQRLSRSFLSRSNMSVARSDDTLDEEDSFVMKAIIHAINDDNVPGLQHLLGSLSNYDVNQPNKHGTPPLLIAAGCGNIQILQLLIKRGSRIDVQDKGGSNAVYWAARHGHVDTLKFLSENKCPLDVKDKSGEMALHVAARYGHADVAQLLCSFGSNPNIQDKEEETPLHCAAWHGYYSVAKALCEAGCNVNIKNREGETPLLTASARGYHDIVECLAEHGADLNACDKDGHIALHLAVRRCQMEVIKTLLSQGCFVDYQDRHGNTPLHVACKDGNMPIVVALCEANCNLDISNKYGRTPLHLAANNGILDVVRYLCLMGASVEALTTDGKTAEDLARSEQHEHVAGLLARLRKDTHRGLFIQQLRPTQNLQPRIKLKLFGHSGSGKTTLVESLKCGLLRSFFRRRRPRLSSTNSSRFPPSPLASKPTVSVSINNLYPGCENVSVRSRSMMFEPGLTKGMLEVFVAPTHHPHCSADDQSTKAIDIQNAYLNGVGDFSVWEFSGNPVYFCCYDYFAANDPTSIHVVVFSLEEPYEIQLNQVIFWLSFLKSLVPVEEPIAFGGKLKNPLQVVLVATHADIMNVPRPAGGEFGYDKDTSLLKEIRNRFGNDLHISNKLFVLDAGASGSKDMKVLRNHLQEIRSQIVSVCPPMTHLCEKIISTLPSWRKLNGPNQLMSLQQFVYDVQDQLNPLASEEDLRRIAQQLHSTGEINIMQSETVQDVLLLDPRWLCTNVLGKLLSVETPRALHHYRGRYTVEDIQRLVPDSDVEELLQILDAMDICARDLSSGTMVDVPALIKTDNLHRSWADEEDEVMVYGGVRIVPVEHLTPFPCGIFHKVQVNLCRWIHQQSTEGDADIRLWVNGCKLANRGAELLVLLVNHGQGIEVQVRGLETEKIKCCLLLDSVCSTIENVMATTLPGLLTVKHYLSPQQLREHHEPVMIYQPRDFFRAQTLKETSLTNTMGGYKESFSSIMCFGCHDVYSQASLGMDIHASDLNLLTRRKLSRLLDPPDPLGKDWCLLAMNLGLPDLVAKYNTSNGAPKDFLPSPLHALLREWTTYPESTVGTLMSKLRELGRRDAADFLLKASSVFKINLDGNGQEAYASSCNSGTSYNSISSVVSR

[11] = target: Death-associated protein kinase 1 (Homo sapiens) (UniProt P53355); conditions: at 1 µM
[12] = target: T3, Serine/threonine-protein kinase DCLK2 (Homo sapiens) (UniProt Q8N568); conditions: at 0.1 µM
T3 sequence (whole entry): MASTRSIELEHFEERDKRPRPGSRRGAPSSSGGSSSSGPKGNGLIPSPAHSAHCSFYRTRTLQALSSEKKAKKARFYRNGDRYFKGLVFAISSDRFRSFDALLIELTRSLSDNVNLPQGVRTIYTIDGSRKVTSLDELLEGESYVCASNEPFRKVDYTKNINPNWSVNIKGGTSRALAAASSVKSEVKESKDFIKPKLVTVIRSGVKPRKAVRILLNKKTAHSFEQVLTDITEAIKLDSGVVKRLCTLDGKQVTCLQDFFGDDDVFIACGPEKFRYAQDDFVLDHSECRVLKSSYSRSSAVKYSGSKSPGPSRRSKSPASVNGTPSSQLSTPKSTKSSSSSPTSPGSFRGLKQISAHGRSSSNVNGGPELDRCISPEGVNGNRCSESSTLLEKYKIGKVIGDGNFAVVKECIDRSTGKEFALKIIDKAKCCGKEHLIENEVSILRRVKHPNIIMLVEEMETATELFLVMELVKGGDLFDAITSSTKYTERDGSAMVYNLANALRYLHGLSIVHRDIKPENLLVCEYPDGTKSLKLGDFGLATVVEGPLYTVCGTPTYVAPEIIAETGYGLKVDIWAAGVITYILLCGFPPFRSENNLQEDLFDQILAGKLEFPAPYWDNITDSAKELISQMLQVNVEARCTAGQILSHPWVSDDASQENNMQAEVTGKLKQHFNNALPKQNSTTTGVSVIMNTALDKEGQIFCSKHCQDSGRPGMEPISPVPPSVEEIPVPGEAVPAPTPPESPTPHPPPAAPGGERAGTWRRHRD

[13] = target: T3, Serine/threonine-protein kinase DCLK2 (Homo sapiens); conditions: at 1 µM
[14] = target: MAP kinase-activated protein kinase 2 (Homo sapiens) (UniProt P49137); conditions: at 0.1 µM
Chain of MAP kinase-activated protein kinase 2 (Homo sapiens) (P49137 whole entry, looked up): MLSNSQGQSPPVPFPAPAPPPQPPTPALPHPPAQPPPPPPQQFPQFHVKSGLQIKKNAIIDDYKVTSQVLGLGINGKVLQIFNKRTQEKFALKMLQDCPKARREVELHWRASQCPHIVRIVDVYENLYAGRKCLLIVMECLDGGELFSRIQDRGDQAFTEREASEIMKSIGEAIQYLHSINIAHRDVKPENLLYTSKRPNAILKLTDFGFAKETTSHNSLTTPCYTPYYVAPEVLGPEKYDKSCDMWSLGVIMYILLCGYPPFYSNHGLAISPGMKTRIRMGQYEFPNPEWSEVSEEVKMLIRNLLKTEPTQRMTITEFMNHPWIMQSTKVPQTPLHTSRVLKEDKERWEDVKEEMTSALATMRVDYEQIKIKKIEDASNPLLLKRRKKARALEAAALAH

[15] = target: MAP kinase-activated protein kinase 2 (Homo sapiens) (UniProt P49137); conditions: at 1 µM
[16] = target: MAP kinase-activated protein kinase 3 (Homo sapiens) (UniProt Q16644); conditions: at 0.1 µM
Chain of MAP kinase-activated protein kinase 3 (Homo sapiens) (Q16644 whole entry, looked up): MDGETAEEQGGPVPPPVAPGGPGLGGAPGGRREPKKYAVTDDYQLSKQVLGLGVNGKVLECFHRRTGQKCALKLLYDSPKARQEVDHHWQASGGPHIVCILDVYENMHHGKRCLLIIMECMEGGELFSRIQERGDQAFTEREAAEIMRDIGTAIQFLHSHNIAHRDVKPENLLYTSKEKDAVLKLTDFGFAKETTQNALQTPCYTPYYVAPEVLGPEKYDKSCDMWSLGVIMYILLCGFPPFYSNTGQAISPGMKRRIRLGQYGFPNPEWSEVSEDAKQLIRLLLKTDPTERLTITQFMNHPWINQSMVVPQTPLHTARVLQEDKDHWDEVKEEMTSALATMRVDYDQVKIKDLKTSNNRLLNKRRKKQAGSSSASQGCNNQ

[17] = target: MAP kinase-activated protein kinase 3 (Homo sapiens) (UniProt Q16644); conditions: at 1 µM
[18] = target: Serine/threonine-protein kinase MARK1 (Homo sapiens) (UniProt Q9P0L2); conditions: at 0.1 µM
Chain of Serine/threonine-protein kinase MARK1 (Homo sapiens) (Q9P0L2 whole entry, looked up): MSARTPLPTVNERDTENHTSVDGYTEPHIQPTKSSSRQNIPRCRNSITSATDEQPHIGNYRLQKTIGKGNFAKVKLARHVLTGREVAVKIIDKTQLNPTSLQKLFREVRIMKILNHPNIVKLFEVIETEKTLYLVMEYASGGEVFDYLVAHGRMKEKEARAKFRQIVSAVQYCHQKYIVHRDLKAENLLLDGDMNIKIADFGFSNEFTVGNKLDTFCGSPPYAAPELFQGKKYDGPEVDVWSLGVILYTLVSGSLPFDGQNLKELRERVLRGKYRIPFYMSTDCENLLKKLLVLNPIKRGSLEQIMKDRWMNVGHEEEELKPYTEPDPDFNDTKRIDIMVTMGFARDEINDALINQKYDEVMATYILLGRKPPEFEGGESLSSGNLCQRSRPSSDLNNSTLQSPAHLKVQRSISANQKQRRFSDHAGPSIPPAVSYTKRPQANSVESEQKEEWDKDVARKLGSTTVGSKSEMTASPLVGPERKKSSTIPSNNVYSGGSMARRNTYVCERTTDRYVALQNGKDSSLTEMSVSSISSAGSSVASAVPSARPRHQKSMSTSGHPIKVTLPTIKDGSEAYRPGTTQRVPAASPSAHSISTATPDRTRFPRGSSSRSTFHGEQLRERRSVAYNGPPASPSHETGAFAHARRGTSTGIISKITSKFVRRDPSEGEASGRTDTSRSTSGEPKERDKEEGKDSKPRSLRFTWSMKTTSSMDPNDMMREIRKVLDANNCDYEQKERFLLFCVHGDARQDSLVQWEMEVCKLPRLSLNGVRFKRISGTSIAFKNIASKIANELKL

[19] = target: Serine/threonine-protein kinase MARK1 (Homo sapiens) (UniProt Q9P0L2); conditions: at 1 µM
[20] = target: MAP/microtubule affinity-regulating kinase 3 (Homo sapiens) (UniProt P27448); conditions: at 0.1 µM;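 also: mean percent inhibition of MARK3 kinase activity, measured within the GSK PKIS screening panel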
Chain of MAP/microtubule affinity-regulating kinase 3 (Homo sapiens) (P27448 whole entry, looked up): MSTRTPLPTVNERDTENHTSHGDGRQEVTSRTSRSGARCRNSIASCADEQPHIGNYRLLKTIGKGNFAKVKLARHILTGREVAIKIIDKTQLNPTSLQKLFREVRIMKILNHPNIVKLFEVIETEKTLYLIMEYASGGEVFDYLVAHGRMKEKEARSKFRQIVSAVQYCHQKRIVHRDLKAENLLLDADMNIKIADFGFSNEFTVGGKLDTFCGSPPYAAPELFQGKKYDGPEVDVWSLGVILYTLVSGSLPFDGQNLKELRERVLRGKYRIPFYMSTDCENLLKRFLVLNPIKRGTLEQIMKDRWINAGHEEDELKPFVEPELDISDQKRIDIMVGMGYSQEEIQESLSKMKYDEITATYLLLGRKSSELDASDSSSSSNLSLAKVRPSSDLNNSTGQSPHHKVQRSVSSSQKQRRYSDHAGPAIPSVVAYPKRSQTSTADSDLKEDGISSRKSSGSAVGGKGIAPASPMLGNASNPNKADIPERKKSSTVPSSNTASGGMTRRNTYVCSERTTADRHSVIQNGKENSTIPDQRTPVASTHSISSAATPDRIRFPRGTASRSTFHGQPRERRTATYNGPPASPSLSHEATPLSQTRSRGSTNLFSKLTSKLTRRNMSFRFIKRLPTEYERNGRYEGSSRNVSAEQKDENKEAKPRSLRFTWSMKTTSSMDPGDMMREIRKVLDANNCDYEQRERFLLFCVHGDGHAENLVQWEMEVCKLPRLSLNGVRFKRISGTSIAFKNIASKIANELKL

Chain of Calcium/calmodulin-dependent protein kinase type II subunit alpha (Homo sapiens) (Q9UQM7 whole entry): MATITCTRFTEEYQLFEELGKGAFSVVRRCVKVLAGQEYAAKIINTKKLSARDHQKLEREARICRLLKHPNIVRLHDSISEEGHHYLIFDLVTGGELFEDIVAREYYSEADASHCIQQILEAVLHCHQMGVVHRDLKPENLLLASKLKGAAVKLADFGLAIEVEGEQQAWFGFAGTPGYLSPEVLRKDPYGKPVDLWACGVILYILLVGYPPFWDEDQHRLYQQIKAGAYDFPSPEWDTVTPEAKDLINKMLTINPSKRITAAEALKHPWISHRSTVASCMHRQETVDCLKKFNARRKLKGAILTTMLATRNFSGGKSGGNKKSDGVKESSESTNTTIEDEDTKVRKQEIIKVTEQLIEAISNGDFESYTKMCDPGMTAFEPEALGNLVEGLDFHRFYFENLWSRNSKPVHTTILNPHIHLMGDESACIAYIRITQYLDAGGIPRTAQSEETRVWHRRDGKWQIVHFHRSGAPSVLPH

SMILES | inhibition [1] | inhibition [2] | inhibition [3] | inhibition [4] | inhibition [5] | inhibition [6] | inhibition [7] | inhibition [8] | inhibition [9] | inhibition [10] | inhibition [11] | inhibition [12] | inhibition [13] | inhibition [14] | inhibition [15] | inhibition [16] | inhibition [17] | inhibition [18] | inhibition [19] | inhibition [20]
CCOc1ccc2c(-c3ccnc(Nc4cc(OC)cc(C(F)(F)F)c4)n3)cnn2n1 | -0.03% | 0.7% | 1.42% | 1.18% | -0.28% | 3.19% | 1.38% | -0.97% | 0.04% | 0.8% | 1.23% | -0.5% | 4.41% | 0.58% | -0.09% | 0.28% | -1.31% | -0.04% | 2.77% | -1.2%
COc1ccc(Nc2ncc(-c3ccccc3)o2)cc1OC | 4.71% | 0.93% | 8.26% | -0.62% | 1.46% | -0.04% | 50.5% | -0.14% | 2.24% | 1.44% | 1.47% | 0.15% | 5.3% | -0.12% | -0.35% | 0.05% | 0.81% | 2.68% | 20.4% | 4.59%
CN1CCC(C(=O)Nc2n[nH]c3nc(-c4ccc(O)cc4)c(Br)cc23)CC1 | 5.88% and 4.76% | 3.23% and 2.76% | 12.3% and 11.1% | -1.13% and 0.82% | -1.76% and 1.46% | 0.73% and 0.68% | 5.31% and 2.46% | 3.5% and 1.61% | 5.98% and 3.76% | 2.41% and 2.49% | 2.5% and 1.28% | -1.57% and -0.96% | 5.44% and 10.2% | 1.56% and -0.15% | 1.12% | 2.88% and 0.82% | 2.79% and 1.9% | 3.54% and -0.23% | 8.58% and 1.5% | -0.22% and -0.59%
